# Test results taken from PubChem BioAssay AID1117361 (Southern Research Institute, 2015).
# Among all 3,600 compounds or so, about 900 (25%) were called active. Only a sample is shown. Entries with a potency or affinity are not part of this list. Values without a mark were called inactive. No rule for the calls is given here.
# Target: Protein Tat (Human immunodeficiency virus type 1 group M subtype B (isolate HXB2)) (UniProt P04608)
# Assay: HIV-1 Tat–TAR interaction blockers – biochemical, fluorescence polarization, FAM-labeled TAR RNA, counter-screen for Vif-APOBEC3G degradation inhibitor project, dose response (AID 1117361)
# Conditions: Tat-TAR RNA binding; series mostly up to 100 µM; inhibition: at the top concentration
Compound,inhibition [%],outcome
Clc1ccc(-c2nnnn2-c2ccc(Cl)c(Cl)c2)cc1Cl,4.73,–
CCc1nnc(SCC(=O)NC2CCCCC2)nc1CC,13.6,–
Fc1ccc(-c2nnc(Cc3nnc(-c4ccc(F)cc4)o3)o2)cc1,1.36,–
O=C(NCc1ccc2c(c1)OCO2)c1cc2ncc(Br)cn2n1,25.9,–
Cc1ccc2c(c1C)NC(=O)C2(O)CC(=O)c1ccc2c(c1)OCO2 (stereo not given),2.73,–
CCOc1ccc(N(CC(=O)NCCC2=CCCCC2)S(=O)(=O)c2ccccc2)cc1,–,inactive
CCNC(=O)OCC(CC)NC(=O)OCC(C)C (stereo not given),–,inactive
Cc1cc(C)cc(-c2nnc(SCC(=O)NCc3cccs3)o2)c1,–,inactive
CCN(CC)c1ccc(/C=C2\C(=O)N(c3nnc(C)c(=O)[nH]3)N=C2C)cc1,–,inactive
c1ccc(N2CCN(c3ccc4nncn4n3)CC2)nc1,2.03,–
Cc1noc(C)c1C(=O)N1CCN(c2ncccn2)CC1,2.7,–
CCCCc1ccc(-c2nc(N)n[nH]2)cc1,1.35,–
COCCCN1CC23C=CC(O2)C(C(=O)O)C3C1=O (stereo not given),8.11,–
CC1CCN(c2ccc([N+](=O)[O-])c(SCCO)c2)CC1,–,inactive
Cc1ccc(S(=O)(=O)NCCCOC(=O)Nc2ccncc2)cc1,7.5,–
O=C(C1CCC(CNc2c(N3CCCCC3)c(=O)c2=O)CC1)N1CCN(C2CCCCC2)CC1 (stereo not given),–,inactive
O=C(CSc1nnnn1-c1ccc2c(c1)CCC2)Nc1ccc2c(c1)OCCO2,–,inactive
CCOC(=O)c1c(NC(=O)Cn2nnc(-c3ccccc3Cl)n2)sc(C)c1C,0.68,–
COc1ccc(OC)c(NC(=O)CSc2nc3ccccc3c(=O)n2CC2CCCO2)c1 (stereo not given),1,–
Cc1nn(Cc2ccccc2)c(C)c1C(=O)OCC(=O)c1cc(C)n(C2CC2)c1C,12.2,–
COC(=O)C1=CN(CC2CCCO2)C=C(C(=O)OC)C1c1ccccc1C(F)(F)F (stereo not given),4.77,–
Cc1cnc(NC(=O)CSc2nnc(CNc3ccc(F)cc3)n2CC2CCCO2)s1 (stereo not given),26.6,–

Compound,inhibition [%],outcome
[O-]/[N+](=C\C=C\c1ccccc1)c1ccccc1,–,inactive
COc1ccc(C2CC(C(F)(F)F)n3nc(C(=O)NCc4c(C)nn(C)c4C)c(Cl)c3N2)cc1 (stereo not given),–,inactive
O=S1(=O)Nc2c(ccc3cccnc23)-c2ccccc21,2.05,–
CCN(CC)c1ccc(NC2=C(Cl)C(=O)c3ccccc3C2=O)cc1,6.6,–
O=C1CSC(c2cccnc2)N1Cc1cccnc1 (stereo not given),20.6,–
COc1ccc(OCC(=O)O/N=C(\N)Cc2ccc(Cl)cc2)cc1,0.68,–
CCOC(=O)CN(C(=O)CSc1nnc(COc2ccc(OC)cc2)n1CC)c1ccccc1,–,inactive
Oc1c(C(c2ccccc2)N2CCN(Cc3ccccc3)CC2)sc2ncnn12 (stereo not given),–,inactive
Fc1ccc(C(CCCn2nnc(-c3cccnc3)n2)c2ccc(F)cc2)cc1,–,inactive
Cc1cc(CN2C(=O)c3ccccc3C2=O)cc(N2CCOCC2)c1,–,inactive
Cc1nc2cc(NC(=O)Nc3ccc(N4CCOCC4)cc3)ccc2n1C,–,inactive
Oc1ccccc1/C=N/Nc1nccnc1Cl,5.46,–
COc1ccc(/C=C/c2nnc(NC(=O)CSc3ccc(C)cc3)s2)cc1,–,inactive [at 50 µM]
COC(=O)C(NC(=O)c1ccco1)(Nc1nc(C)cs1)C(F)(F)F (stereo not given),8.78,–
COC(=O)c1ccc(CSc2nc3ccccc3c(=O)n2-c2ccc(OC)c(OC)c2)o1,3.38,–
CCn1cc(C(=O)NCc2ccco2)c2cc(OC)c(OC)cc2c1=O,2.73,–
C=CCN1C(=O)CSc2ccc(C(=O)NCc3ccco3)cc21,10.9,–
C=CCN1C(=O)c2ccc(C(=O)N3CCN(c4ccccc4OC)CC3)cc2C1=O,–,inactive
COC(=O)c1cc(OC)c(OC)cc1NC(=O)c1ccco1,–,inactive
CCOC(=O)C1=C(CNCCc2ccc(Cl)cc2)NC(=O)NC1c1ccc2c(c1)OCO2 (stereo not given),–,inactive
CCSc1nnc(NC(=O)c2ccc3ccccc3n2)s1,7.43,–
Cc1cc(C)n(-c2nc(Nc3ccccc3C(F)(F)F)nc(-n3nc(C)cc3C)n2)n1,–,inactive

Compound,inhibition [%],outcome
O=C(CSc1ccc2nnc(-c3cccnc3)n2n1)NCC1CCCO1 (stereo not given),–,inactive
Cc1c(NC(=O)/C(C#N)=C/C2CC=CCC2)c(=O)n(-c2ccccc2)n1C (stereo not given),6.08,–
O=C(c1ccccc1Cl)N(C(=O)c1ccccc1Cl)c1nccc(-c2cccs2)n1,6.08,–
O=[N+]([O-])c1ccc(/C=N/Nc2nc(N3CCCC3)nc(N3CCCC3)n2)o1,7.01,–
Cc1ccccc1Cn1cc(NC(=O)c2cc(C3CC3)on2)cn1,8.25,–
CCOC(=O)N1CCN(C(=O)C2CCCN(S(=O)(=O)c3ccc(C)cc3)C2)CC1 (stereo not given),12.2,–
CCN1CCN(c2ccc(S(=O)(=O)N3CCCCC3)cc2NC(=O)Cc2ccc(Cl)c(Cl)c2)CC1,–,inactive
Clc1ccc(Nc2nc(C3CC3)cs2)cc1,–,inactive
CCN(c1cccc(C)c1)S(=O)(=O)c1cnc[nH]1,–,inactive
Cn1nc(-c2ccc(Cl)cc2)c2cc(C(=O)N3CCN(C(=O)c4ccco4)CC3)sc21,2.03,–
Cn1nc(-c2ccc(Cl)cc2)c2cc(C(=O)NCCCN3CCOCC3)sc21,3.38,–
O=C(O)CC(Cn1cnnn1)c1ccccc1 (stereo not given),12.4,–
COc1ccc(Cl)cc1N(C)C(=O)CCNC(=O)Cn1cnc2ccccc2c1=O,6.82,–
Cc1csc(=O)n1CC(=O)OCC(=O)c1ccc(Br)cc1,–,inactive
CCOc1cccc(CN2CCCC(C(=O)Nc3cccc(-n4cccn4)c3)C2)c1 (stereo not given),7.68,–
CC(=O)Nc1ccc(S(=O)(=O)Nc2nnc(C(C)C)s2)cc1,–,inactive
N#Cc1nc(-c2ccco2)oc1N1CCN(c2ccccc2)CC1,–,inactive
CSc1nc(N2CCOCC2)c2c(c1C#N)CC(C)(C)OC2,4.73,–
CCOc1cc(S(=O)(=O)N(CC)CC)c(OCC)cc1-n1cnnn1,5.41,–
Cc1nnc(NC(=O)c2ccc(S(=O)(=O)N(C)Cc3ccccc3)cc2)o1,3.41,–
CC1(C)CC(Nc2ccc(Nc3ccccc3)cc2)CC(C)(C)N1,–,inactive
CCC1=C2CC[C@H]3C(=O)NC(=O)[C@H]3[C@H]2[C@@]2(Cc3ccccc3)C(=NCC(=O)OC)OC(=O)N2C1=O,1.65,–

Compound,inhibition [%],outcome
Nc1nc(Sc2ccc([N+](=O)[O-])c3nonc23)c2[nH]cnc2n1,18.4,–
Nc1nc(SCc2nc3scc(-c4ccccc4)c3c(=O)[nH]2)n[nH]1,3.67,–
S=c1[nH]nc(Cn2nnc3ccccc32)n1-c1ccccc1,–,inactive
COc1ccccc1C(=O)Nc1ccc(-c2nnc(SCC(=O)O)n2C)cc1,18.1,–
Cc1cc(C(=O)NNC(=O)CCC2CCCCC2)c(C)o1,–,inactive
Cc1cc(/C=C2\SC(=S)NC2=O)c(C)n1C,4.34,–
CCOC(=O)c1c(-c2cccs2)csc1NC(=O)CC(C)C,5.41,–
O=C(O)c1ccc(N2C(=O)c3cccnc3C2=O)cc1,–,inactive
Cc1c(C=O)c(C=O)c(C)n1Cc1ccccc1,11.6,–
Cc1cc(/C=N/n2cnnc2)c(C)n1-c1cccc(Cl)c1,14.9,–
Cc1ccc(C(=O)N2CCN(c3ccccc3)CC2)cc1C,10.9,–
Cc1ccc(-n2nc(C(=O)O)c3ccccc3c2=O)cc1C,0.68,–
CC(=O)C1CCN(Cc2ccccc2)CC1,13,–
O=C(OC(C(=O)NCc1cccs1)c1ccccc1Cl)c1ccco1 (stereo not given),–,inactive
O=S(=O)(c1cccc2ccccc12)n1nnc2ccccc21,2.7,–
O=C(OCn1cncn1)c1ccc(Cl)cc1Cl,0.68,–
CC(C)(C)OC(=O)N1CCC[C@H]1c1nnc(SC/C=C/c2ccccc2)o1,9.46,–
Clc1ccc(C2=Nn3c(nnc3-c3cc(-c4ccccc4)n[nH]3)SC2)cc1,8.78,–
O=C(O)c1ccc2c(c1)N(Cc1cccc(F)c1)C(=O)CS2,–,inactive
Cc1cc(NS(=O)(=O)c2cc(Cl)sc2Cl)no1,4.34,–
O=C(O)c1cc(-c2ccccc2)on1,–,inactive
COc1ccc(C(=O)N2CCCC(C(=O)N3CCCCCC3)C2)cc1 (stereo not given),4.05,–

Compound,inhibition [%],outcome
Cc1ccc(S(=O)(=O)N(C)CC(O)Cn2c3ccccc3c3ccccc32)cc1 (stereo not given),6.08,–
COc1cc(/C=C2/C(=O)N(c3ccc(Br)cc3)N=C2C)cc(OC)c1OC,5.68,–
CC(=O)Nc1ccc(OCC(=O)N2CCc3ccccc3C2)cc1,–,inactive
CCn1ncc(/C=C/C(=O)NCc2cn(C)nc2C)c1C,4.05,–
Cn1c(=O)cc(SCC(=O)NCCCN2CCOCC2)c2ccccc21,–,inactive
O=C(c1ccccc1)N1CCN(c2ccc(Cl)cc2)CC1,12.8,–
Cc1ccc(-c2nc(-c3ccccc3)no2)cc1,–,inactive
Cc1cccc(C)c1NC(=O)Cn1c(=O)n(CCCC(=O)NCc2ccco2)c(=O)c2sccc21,1.36,–
NS(=O)(=O)c1ccc(N=Nc2ccc(=O)[nH]c2O)cc1,5.01,–
COc1cc(NC(=O)CSCC(=O)N(C)C2CCCCC2)cc(OC)c1,1.65,–
Cc1ccccc1OCC(=O)OCC(=O)c1ccc(OC(=O)c2ccccc2)cc1,3.67,–
Cc1ccc(Nc2nc(C(=O)NCc3ccco3)cs2)cc1,12.8,–
c1coc(CNc2nc(-c3cccs3)cs2)c1,20.6,–
COCCOC(=O)CC1=NC(=O)CS1,–,inactive
Cc1cc(C(F)F)n2ncc(C(=O)NCc3ccccc3C(F)(F)F)c2n1,–,inactive
Cc1cc(C)c(Cc2c(C)nc3c(C(=O)NCc4ccco4)cnn3c2C)c(C)c1,2.73,–
COc1cc(OC)cc(C(=O)NC(=S)N2CCN(c3ccc(C(F)(F)F)cc3[N+](=O)[O-])CC2)c1,2.7,–
CSCCC(NC(N)=O)C(=O)NCc1ccc(Cl)cc1 (stereo not given),2.7,–
COc1ccc(N2C(=O)CC(Sc3nc(C)c4c(n3)CCCC4)C2=O)cc1 (stereo not given),6.08,–
O=S(=O)(c1ccc(S(=O)(=O)N2CCCC2)cc1)N1CCCCCC1,–,inactive
CC(C)(C)c1ccc(S(=O)(=O)N2CCCCC2)cc1,17.3,–
CC1=C(C(=O)OCCOc2ccccc2)C(c2ccc(C)o2)C2=C(CC(C)(C)CC2=O)N1 (stereo not given),2.05,–
